Data taken from paper PMC7862700, “An all-to-all approach to the identification of sequence-specific readers for epigenetic DNA modifications on cytosine”.

Experiments:
Assay in all cases: DAPPL (digital affinity profiling via proximity ligation, sequencing); 10 mM Tris-HCl pH 7.5, 50 mM NaCl, 1 mM DTT, 4% glycerol, room temperature, 30 min; GST-TFs on glutathione beads, 16-mer random dsDNA library, 0.1% formaldehyde crosslink after washing; high values mean tight binding
Conditions in all cases: protein: recombinant; tags: N-terminal GST; dsDNA, one strand shown
ELK1 = biological target: T1, ELK1 (Homo sapiens, UniProt P19419 1-428)
T1 sequence: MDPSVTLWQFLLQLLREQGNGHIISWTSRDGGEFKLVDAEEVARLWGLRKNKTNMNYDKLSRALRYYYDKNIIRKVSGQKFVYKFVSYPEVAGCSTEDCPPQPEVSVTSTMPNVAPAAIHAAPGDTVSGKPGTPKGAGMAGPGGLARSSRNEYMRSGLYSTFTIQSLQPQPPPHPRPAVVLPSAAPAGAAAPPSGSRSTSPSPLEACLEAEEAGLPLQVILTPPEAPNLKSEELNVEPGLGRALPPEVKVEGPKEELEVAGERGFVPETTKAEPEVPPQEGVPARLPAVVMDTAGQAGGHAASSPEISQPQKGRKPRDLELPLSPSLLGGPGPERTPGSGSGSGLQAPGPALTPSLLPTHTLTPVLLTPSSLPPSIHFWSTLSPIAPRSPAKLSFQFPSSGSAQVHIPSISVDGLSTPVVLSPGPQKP
How it was run: (§1)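 Binding signal is each hexamer's read frequency for a factor divided by its frequency in the tag-only sample. The factors were GST-fused human transcription factors from yeast, captured on glutathione beads, DNA-barcoded and pooled with that sample. Pools were incubated with 200 nmole of a random double-stranded 16-mer DNA library in Tris/NaCl/DTT/glycerol buffer at room temperature for 30 min, then washed, crosslinked with 0.1% formaldehyde, proximity-ligated with BsaI/T4 ligase (1 h, 37 °C), PCR-amplified and sequenced on an Illumina NextSeq500.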

GABPA = biological target: T2, GABPA (Homo sapiens, UniProt Q06546 1-454)
T2 sequence: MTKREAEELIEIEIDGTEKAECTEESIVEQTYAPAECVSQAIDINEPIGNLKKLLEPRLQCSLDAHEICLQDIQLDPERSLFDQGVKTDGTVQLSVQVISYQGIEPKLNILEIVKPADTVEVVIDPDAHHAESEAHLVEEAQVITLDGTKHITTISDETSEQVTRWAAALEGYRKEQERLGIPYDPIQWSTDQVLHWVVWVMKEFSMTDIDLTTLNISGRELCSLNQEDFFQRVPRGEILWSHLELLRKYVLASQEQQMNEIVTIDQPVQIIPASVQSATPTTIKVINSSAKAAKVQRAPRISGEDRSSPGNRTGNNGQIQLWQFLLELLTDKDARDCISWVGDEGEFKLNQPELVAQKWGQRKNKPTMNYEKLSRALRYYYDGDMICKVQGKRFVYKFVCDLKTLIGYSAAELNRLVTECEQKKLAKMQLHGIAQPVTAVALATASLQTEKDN
How it was run: as §1

ELF1 = ELF1 (Homo sapiens, UniProt P32519 1-619)
Chain of ELF1 (P32519 whole entry): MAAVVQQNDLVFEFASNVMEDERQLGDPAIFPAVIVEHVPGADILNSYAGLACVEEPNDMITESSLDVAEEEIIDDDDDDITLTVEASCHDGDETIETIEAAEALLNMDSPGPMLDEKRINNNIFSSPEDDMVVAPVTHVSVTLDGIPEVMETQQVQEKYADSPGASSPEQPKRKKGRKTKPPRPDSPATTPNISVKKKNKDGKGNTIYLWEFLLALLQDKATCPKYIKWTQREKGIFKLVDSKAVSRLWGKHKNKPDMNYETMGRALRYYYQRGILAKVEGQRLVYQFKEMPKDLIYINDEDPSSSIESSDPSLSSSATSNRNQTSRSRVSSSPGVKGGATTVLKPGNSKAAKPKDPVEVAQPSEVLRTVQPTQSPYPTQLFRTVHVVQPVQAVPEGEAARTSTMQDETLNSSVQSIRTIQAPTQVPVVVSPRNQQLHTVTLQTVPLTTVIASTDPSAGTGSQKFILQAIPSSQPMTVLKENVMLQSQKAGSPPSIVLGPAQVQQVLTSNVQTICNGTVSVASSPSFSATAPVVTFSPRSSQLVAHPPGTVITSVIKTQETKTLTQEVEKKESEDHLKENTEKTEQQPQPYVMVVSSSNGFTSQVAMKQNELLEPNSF
How it was run: as §1

SPIB = SPIB (Homo sapiens, UniProt Q01892 1-262)
Chain of SPIB (Q01892 whole entry): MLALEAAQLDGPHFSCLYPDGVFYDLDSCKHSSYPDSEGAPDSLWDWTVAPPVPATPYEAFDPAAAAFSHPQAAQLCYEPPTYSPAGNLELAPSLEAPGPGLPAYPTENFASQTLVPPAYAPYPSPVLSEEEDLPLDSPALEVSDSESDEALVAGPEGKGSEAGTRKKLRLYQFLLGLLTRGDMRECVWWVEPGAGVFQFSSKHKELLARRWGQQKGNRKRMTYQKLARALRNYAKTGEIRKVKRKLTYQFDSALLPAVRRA
How it was run: as §1

FEV = biological target: T3, FEV (Homo sapiens, UniProt Q99581 1-238)
T3 sequence: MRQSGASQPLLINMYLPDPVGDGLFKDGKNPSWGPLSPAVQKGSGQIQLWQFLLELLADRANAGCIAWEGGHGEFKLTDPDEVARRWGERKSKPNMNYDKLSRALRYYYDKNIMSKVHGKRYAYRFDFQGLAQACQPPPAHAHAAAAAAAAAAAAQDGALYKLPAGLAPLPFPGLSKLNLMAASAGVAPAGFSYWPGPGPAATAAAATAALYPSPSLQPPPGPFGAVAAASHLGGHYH
How it was run: as §1

ETV5 = ETV5 (Homo sapiens, UniProt P41161 1-510)
Chain of ETV5 (P41161 whole entry): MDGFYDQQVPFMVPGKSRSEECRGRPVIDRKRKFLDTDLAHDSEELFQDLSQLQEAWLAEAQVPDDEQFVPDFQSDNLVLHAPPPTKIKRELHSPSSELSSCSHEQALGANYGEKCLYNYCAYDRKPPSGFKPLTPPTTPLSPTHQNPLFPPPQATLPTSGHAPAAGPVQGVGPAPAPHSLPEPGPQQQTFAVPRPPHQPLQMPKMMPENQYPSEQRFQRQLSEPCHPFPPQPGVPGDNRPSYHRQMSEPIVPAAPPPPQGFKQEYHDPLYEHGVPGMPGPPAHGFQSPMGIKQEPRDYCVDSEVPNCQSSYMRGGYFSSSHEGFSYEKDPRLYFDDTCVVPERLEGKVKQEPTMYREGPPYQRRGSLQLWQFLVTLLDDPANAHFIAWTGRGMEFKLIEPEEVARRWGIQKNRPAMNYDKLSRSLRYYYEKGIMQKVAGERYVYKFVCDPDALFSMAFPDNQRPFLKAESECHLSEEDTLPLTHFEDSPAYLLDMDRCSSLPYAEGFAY
How it was run: as §1

ELF4 = ELF4 (Homo sapiens, UniProt Q99607 1-663)
Chain of ELF4 (Q99607 whole entry): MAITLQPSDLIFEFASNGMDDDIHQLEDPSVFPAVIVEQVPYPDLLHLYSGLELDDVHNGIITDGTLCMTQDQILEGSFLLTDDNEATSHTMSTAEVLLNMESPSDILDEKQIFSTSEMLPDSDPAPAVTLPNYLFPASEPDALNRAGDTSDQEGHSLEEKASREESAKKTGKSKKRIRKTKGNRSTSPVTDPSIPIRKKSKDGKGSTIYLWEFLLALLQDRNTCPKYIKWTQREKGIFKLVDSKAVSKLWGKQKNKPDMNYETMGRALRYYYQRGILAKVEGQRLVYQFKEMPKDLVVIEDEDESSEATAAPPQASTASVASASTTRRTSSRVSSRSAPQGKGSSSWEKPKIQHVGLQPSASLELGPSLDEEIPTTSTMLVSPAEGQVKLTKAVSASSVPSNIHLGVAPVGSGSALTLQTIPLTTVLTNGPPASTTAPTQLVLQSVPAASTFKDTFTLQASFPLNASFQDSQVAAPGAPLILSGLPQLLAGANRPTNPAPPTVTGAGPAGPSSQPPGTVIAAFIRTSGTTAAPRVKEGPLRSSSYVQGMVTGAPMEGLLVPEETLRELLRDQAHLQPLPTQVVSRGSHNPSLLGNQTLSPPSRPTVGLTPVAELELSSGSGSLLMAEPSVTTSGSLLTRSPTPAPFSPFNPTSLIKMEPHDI
How it was run: as §1

ETV1 = ETV1 (Homo sapiens, UniProt P50549 1-477)
Chain of ETV1 (P50549 whole entry): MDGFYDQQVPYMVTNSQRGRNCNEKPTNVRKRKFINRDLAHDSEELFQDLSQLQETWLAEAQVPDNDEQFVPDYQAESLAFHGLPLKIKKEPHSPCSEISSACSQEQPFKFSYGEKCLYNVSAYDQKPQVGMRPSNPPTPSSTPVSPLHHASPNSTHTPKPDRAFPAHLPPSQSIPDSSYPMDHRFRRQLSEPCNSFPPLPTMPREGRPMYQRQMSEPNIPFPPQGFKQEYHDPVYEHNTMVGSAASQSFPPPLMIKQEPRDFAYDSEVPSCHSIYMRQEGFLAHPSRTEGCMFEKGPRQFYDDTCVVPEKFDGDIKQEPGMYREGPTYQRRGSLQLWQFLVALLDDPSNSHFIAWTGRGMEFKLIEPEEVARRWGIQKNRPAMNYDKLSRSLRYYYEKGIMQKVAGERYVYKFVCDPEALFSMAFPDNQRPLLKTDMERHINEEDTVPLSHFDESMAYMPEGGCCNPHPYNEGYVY
How it was run: as §1

ERF = biological target: T4, ERF (Homo sapiens, UniProt P50548 1-548)
T4 sequence: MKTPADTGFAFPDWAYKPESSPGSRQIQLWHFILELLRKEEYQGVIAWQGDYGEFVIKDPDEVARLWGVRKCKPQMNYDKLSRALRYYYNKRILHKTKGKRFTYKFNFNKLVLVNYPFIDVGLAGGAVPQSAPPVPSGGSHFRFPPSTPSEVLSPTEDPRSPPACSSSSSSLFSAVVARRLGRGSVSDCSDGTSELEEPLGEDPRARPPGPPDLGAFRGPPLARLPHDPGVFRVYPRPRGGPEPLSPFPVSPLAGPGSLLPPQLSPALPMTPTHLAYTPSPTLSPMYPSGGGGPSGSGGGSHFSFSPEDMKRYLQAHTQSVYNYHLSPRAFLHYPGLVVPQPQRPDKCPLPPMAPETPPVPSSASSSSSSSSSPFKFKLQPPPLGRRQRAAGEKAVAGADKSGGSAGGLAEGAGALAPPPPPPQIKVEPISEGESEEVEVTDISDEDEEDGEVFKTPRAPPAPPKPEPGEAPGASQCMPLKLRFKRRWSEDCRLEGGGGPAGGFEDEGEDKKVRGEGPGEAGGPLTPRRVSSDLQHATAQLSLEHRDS
How it was run: as §1

ETV7 = biological target: T5, ETV7 (Homo sapiens, UniProt Q9Y603 1-341)
T5 sequence: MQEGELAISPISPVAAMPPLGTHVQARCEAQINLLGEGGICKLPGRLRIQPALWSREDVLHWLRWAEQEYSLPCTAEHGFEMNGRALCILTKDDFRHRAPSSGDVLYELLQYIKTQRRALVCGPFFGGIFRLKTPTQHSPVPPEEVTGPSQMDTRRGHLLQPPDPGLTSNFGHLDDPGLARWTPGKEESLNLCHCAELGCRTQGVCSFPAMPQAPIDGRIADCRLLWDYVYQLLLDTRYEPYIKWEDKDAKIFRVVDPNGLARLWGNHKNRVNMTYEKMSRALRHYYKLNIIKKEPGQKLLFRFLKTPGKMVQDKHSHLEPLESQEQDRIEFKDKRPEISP
How it was run: as §1

ETV3 = biological target: T6, ETV3 (Homo sapiens, UniProt P41162-2 1-143)
T6 sequence: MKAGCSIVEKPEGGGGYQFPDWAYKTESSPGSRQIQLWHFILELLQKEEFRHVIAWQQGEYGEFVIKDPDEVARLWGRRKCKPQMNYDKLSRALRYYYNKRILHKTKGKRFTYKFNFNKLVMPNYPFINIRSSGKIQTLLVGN
How it was run: as §1

ETV6 = ETV6 (Homo sapiens, UniProt P41212 1-452)
Chain of ETV6 (P41212 whole entry): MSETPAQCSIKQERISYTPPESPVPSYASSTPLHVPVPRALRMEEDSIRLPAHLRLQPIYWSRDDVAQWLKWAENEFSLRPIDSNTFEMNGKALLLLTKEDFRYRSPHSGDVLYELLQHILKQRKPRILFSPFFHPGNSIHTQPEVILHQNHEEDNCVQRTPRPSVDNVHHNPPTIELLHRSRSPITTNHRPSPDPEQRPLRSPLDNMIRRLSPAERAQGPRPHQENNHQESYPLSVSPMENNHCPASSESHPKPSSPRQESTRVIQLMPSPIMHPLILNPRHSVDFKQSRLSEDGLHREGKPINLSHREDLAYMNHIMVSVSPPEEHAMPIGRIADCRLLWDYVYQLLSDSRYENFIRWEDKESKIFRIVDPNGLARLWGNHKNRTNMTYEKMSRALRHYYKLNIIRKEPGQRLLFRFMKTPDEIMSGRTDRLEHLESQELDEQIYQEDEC
How it was run: as §1

ELK4 = biological target: T7, ELK4 (Homo sapiens, UniProt P28324-2 1-405)
T7 sequence: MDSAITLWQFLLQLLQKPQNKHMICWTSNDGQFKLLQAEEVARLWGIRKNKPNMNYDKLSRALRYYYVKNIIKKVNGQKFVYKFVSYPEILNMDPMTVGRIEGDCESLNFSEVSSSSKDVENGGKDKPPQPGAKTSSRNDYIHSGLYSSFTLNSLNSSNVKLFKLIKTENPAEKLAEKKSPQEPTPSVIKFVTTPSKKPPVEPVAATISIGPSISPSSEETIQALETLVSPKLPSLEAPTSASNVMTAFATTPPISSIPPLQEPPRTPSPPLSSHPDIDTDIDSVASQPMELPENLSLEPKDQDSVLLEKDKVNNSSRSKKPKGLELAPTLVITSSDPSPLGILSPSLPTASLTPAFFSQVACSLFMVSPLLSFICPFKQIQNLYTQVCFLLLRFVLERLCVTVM
How it was run: as §1

ETV2 = biological target: T8, ETV2 (Homo sapiens, UniProt O00321 1-342)
T8 sequence: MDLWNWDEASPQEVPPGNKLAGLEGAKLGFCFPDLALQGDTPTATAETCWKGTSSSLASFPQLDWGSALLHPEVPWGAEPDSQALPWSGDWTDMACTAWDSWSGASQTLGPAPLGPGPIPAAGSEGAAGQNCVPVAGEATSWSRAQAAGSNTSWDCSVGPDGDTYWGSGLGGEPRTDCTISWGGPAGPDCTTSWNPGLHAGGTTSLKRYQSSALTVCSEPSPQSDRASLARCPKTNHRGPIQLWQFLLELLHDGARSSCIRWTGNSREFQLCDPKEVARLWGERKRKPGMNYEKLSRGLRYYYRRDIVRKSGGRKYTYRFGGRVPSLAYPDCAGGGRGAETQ
How it was run: as §1

ETV3L = biological target: T9, ETV3L (Homo sapiens, UniProt Q6ZN32 1-361)
T9 sequence: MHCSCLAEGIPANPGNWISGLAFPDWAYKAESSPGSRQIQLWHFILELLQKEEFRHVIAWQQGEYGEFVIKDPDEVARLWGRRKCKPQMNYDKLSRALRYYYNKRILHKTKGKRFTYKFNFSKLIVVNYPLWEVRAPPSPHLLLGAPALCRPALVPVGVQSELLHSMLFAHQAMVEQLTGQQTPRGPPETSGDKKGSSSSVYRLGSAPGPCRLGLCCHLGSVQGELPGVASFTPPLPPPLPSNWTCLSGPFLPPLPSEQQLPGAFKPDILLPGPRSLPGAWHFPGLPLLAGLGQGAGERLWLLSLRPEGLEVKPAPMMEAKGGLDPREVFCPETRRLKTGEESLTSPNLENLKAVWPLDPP
How it was run: as §1

ETS2 = biological target: T10, ETS2 (Homo sapiens, UniProt P15036 1-469)
T10 sequence: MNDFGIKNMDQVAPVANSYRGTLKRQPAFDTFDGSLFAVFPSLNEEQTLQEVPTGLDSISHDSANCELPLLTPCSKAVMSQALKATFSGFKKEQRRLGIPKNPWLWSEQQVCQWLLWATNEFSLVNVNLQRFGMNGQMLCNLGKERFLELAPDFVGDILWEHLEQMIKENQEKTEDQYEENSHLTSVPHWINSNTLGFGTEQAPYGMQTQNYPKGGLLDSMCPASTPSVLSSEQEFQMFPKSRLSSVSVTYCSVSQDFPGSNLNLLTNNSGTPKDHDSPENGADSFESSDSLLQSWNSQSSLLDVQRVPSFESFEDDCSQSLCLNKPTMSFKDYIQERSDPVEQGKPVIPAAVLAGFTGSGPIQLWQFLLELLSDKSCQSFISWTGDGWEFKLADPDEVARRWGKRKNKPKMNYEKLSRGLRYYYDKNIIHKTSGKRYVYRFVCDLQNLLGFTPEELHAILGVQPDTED
How it was run: as §1

Sequence | binding signal (ELK1) | binding signal (GABPA) | binding signal (ELF1) | binding signal (SPIB) | binding signal (FEV) | binding signal (ETV5) | binding signal (ELF4) | binding signal (ETV1) | binding signal (ERF) | binding signal (ETV7) | binding signal (ETV3) | binding signal (ETV6) | binding signal (ELK4) | binding signal (ETV2) | binding signal (ETV3L) | binding signal (ETS2)
CAATGG | 1.03 fold enrichment (6-mer frequency, TF over GST control) | 1.09 fold enrichment (6-mer frequency, TF over GST control) | 1.03 fold enrichment (6-mer frequency, TF over GST control) | 1.03 fold enrichment (6-mer frequency, TF over GST control) | 1.04 fold enrichment (6-mer frequency, TF over GST control) | 1.03 fold enrichment (6-mer frequency, TF over GST control) | 1.02 fold enrichment (6-mer frequency, TF over GST control) | 1.1 fold enrichment (6-mer frequency, TF over GST control) | 1.03 fold enrichment (6-mer frequency, TF over GST control) | 1.12 fold enrichment (6-mer frequency, TF over GST control) | 1.03 fold enrichment (6-mer frequency, TF over GST control) | 1.04 fold enrichment (6-mer frequency, TF over GST control) | – | – | – | –
CGCACG | – | 1.02 fold enrichment (6-mer frequency, TF over GST control) | 1.01 fold enrichment (6-mer frequency, TF over GST control) | 1.06 fold enrichment (6-mer frequency, TF over GST control) | 1.02 fold enrichment (6-mer frequency, TF over GST control) | 1.06 fold enrichment (6-mer frequency, TF over GST control) | 1.04 fold enrichment (6-mer frequency, TF over GST control) | 1.04 fold enrichment (6-mer frequency, TF over GST control) | 1.06 fold enrichment (6-mer frequency, TF over GST control) | 1.06 fold enrichment (6-mer frequency, TF over GST control) | – | 1.08 fold enrichment (6-mer frequency, TF over GST control) | 1.1 fold enrichment (6-mer frequency, TF over GST control) | 1.09 fold enrichment (6-mer frequency, TF over GST control) | 1.01 fold enrichment (6-mer frequency, TF over GST control) | 1.02 fold enrichment (6-mer frequency, TF over GST control)
